G9a block: inhibitors of human histone lysine methyltransferase G9a. Potency, µM (top dose mostly 102 µM), inactives show at the highest dose activity, negative = inhibition, hits mostly inhibitors. Q96KQ7. G9a H3K9 monomethylation, AlphaScreen, 2 h. AID 504332. 350,000 tested, 8.8% active; also: % is scaled to controls: 0 for no effect and ±100 for the full control effect; nearly all actives have a fitted effect of over 75% in size
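Signal arises when biotinylated H3K9 peptide, once monomethylated, bridges streptavidin donor and antibody-captured acceptor beads. Enzyme at 20 nM was preincubated 15 min with test compounds; peptide 500 nM and SAM 20 uM then reacted for 2 h.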
BAZ2B block: inhibitors of human BAZ2B bromodomain | Q9UIF8 | AlphaScreen BAZ2B-H3K14Ac peptide displacement | Potency, µM (series often up to 114 µM), inactives show at the top dose activity change, negative = inhibition, actives largely listed as inhibitors | 360,000 tested, 4.4% active | AID 504333; also: % is scaled to controls: 0 for no effect and ±100 for the full control effect; nearly all actives have a fitted effect of over 60% in size
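Multi-concentration screen (max 110 uM) measuring displacement of acetylated histone H3 peptide from BAZ2B by AlphaScreen, using 50 nM protein, 50 nM peptide and 10 ug/mL streptavidin donor plus Ni-chelate acceptor beads.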
JMJD2A Tudor: JMJD2A Tudor domain (human) inhibition. O75164. AlphaScreen JMJD2A-Tudor / H3K4me3 peptide binding. Potency, µM (titrated, usually from 114 µM), for the others: at the top dose activity change, negative = inhibition, usual class: inhibitors. 390,000 tested, 4.4% active. AID 504339; also: % is scaled to controls: 0 for no effect and ±100 for the full control effect; nearly all actives have a fitted effect of over 50% in size
Sfp inh: blocks B. subtilis Sfp PPTase activity; Potency, µM, for inactives: largest response in the series, negative = inhibition, actives largely listed as inhibitors; 310,000 tested, 3.5% active; Biochemical Sfp PPTase activity, qHTS; AID 1490; Q9F4F7;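 also: the enzyme is Sfp with the accession as filed and its product quenches rhodamine fluorescence; 0% = enzyme reaction without inhibitor and -100% = no enzyme wells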
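Compounds were incubated with enzyme (final 15 nM) for 15 min at room temperature before substrate addition started the reaction. Fluorescence at 525 nm excitation, 598 nm emission was recorded immediately and after 30 minutes.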
HP1b binding inh: blocks HP1-beta chromodomain binding to methylated histone tails; Potency, µM (top dose mostly 114 µM), without a hit: top-dose activity change, negative = inhibition, usual class: inhibitors; AID 540317; AlphaScreen HP1-beta / biotin-H3K9me3 peptide binding; 390,000 tested, 0.56% active; P83916; also: nearly all actives have a fitted effect of over 70% in size
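AlphaScreen: HP1-beta (50 nM) preformed 30 min with biotin-H3(1-18)K9me3 peptide (50 nM) in PBS pH 7.4, 0.01% Tween-20. Compound added for 30 min at RT, then streptavidin donor/nickel chelate acceptor beads (10 ug/mL) for 30 min.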
L3MBTL1 inh: L3MBTL1 (human) inhibition; Potency, µM (titrated, usually from 57.1 µM), without a hit: at the top dose activity, negative = inhibition, hits mostly inhibitors; 230,000 tested, 0.66% active; Q9Y468; AID 485360; AlphaScreen L3MBTL1–H3K9me1 peptide binding; also: % is scaled to controls: 0 for no effect and ±100 for the full control effect; nearly all actives have a fitted effect of over 60% in size
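Displacement of a biotinylated histone H3(1-15) peptide monomethylated at Lys9 (75 nM) from L3MBTL1 (50 nM) was measured by AlphaScreen after a 30 min room-temperature compound incubation; cefsulodin titration served as intraplate control.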
* = called active by the depositor; ? = inconclusive; / = not tested or not shown; [ ] = another dose, or the depositor's remark. Hits are enriched below; roughly 12% of the tested compounds scored in any of these assays. Calls follow the shape of the dose curve; as a rule, active = well fitted curve in the direction sought with a large enough effect; inconclusive = small, poorly fitted or top-dose-only effect, or another doubt; inactive = no such curve, though single readings can be large; an effect the other way counts as inactive or inconclusive. Potency is read from the fitted curve at half-maximal effect.

SMILES	G9a block	BAZ2B block	JMJD2A Tudor	Sfp inh	HP1b binding inh	L3MBTL1 inh
OC1CCN(Cc2ccc(OCc3ccccc3)cc2)CC1	-10%[0.501 µM]	7%	-16%	13%	13%	0%[2.29 µM]
COc1ccc(-c2nnc(SCC(=O)Nc3cc(OC)ccc3OC)nc2-c2ccc(OC)cc2)cc1	-36%[59 µM]	7.9µM*	?	/	4%	/
Cc1cccc(N=CC=C2OC(C)(C)C(C)(C)O2)c1	?	-14%	-14%	6%	31%	1%
O=C1NC(=Nc2ccccc2)S/C1=C\C=C\c1ccco1	?	25µM*	50µM*	14%	?	3.2µM*
C[C@H](NC(=O)C1CC(=O)N(c2ccc3c(c2)OCO3)C1)C(=O)NC1CCCC1 (stereo partly drawn)	10%	-14%[57.1 µM]	?	17%	3%	/
Cc1ccc(NC(=O)COC(=O)C2CC2)c(Br)c1	16%[59 µM]	-2%	6%	22%	50%	10%
CCNc1sc(C(=O)c2cccs2)c(N)c1-c1nc2ccccc2s1	10µM*	?	?	18µM*	11%	?
COc1ccc2c(c1)c(C(C)=O)c(C)n2C	22%	-21%	-5%	9%	23%	/
CCC(Oc1ccc2c(c1)C(=O)CC(C)(C)O2)C(=O)NCCN1CCCCCC1 (stereo not drawn)	13µM*	?	45µM*	?	?	-4%
CCCn1c2ccccc2c2nnc(SCCN3CCOCC3)nc21	?	-20%	-24%	-11%	37%	/
Cc1cnc(NC(=O)NCC2CCCC(CNC(=O)Nc3ncc(C)s3)C2)s1 (stereo not drawn)	?	32µM*	?	9%	-19%	/
COc1ccc(C(CC(=O)c2ccc(C)cc2)Nc2ccc([N+](=O)[O-])cc2)cc1 (stereo not drawn)	?	-38%	?	3%	-11%	-2%
Cc1ccc(-c2cnc(NCc3cc4c(cc3[N+](=O)[O-])OCO4)n2C)cc1C	0%	-14%	32µM*	23%	?	-8%
CC(=O)c1sc(-c2ccccc2)cc1NS(=O)(=O)c1ccc(C)cc1	5%	-17%	12%	13%	17%	5%
O=C(/C=C/Nc1ccc(Oc2ccccc2)cc1)c1ccco1	-9%	-1%	-14%	50µM*	68%	-8%
Cc1sc(NC(=O)c2ccco2)c(C(=O)c2ccc(Cl)cc2)c1C	22µM*	?	?	40µM*	?	-21%
O=C1NC(=NCc2ccccc2)S/C1=C/c1ccc(O)cc1	-31%[59 µM]	?	-21%	25µM*	-13%	-4%
CCC(C)c1ccccc1OCCCCN1CCCC1 (stereo not drawn)	?	?	3.2µM*	14%	-11%	?
COc1ccccc1C1C(C(=O)c2ccco2)=C(O)C(=O)N1c1cc(C)on1 (stereo not drawn)	?	-21%	-9%	4%	25%	/
O=C(COc1ccc(-c2nnco2)cc1)N1CCOCC1	/	/	0%	/	24%	7%
CS(=O)(=O)c1ccc(Cn2c3c(c4cc(F)cc(F)c42)CCC[C@H]3CC(=O)O)cc1	/	/	/	-8%	/	/
CCCn1nc(C(=O)OCC(=O)Nc2ncc(Cl)c(C)c2Cl)c2ccccc2c1=O	?	-17%	-14%	6%	-1%	0%
O=C(Nc1ccccc1N1CCCCC1)c1ccc(Cl)c([N+](=O)[O-])c1	35µM*	?	?	-5%	-18%	/
Cc1sc2ncnc(Sc3ccccc3C(=O)O)c2c1C	-15%[59 µM]	-9%	-5%	-19%	9%	/
COCCCNc1nc(CC(C)C)nc2c1nnn2Cc1ccccc1	-3%[0.501 µM]	10%	6%	10%	31%	-3%[2.29 µM]
SMILES	G9a block	BAZ2B block	JMJD2A Tudor	Sfp inh	HP1b binding inh	L3MBTL1 inh
COc1ccc(C(=O)CC(=O)C(=O)Nc2ccc(C)c(Cl)c2)cc1	-7%	-7%	-15%	3%	44%	/
COc1cc(OC)c(OC)cc1CNC(=O)c1cc(S(=O)(=O)N(C)c2ccccc2OC)ccc1C	/	/	-34%	/	6%	/
Cn1c2ccccc2c2ccc3c(c21)C(=O)C=CC3=O	/	/	16µM*	/	11µM*	/
COc1ccc(C2NCCc3c2[nH]c2ccccc32)cc1COc1ccc(F)cc1 (stereo not drawn)	?	35µM*	40µM*	45µM*	?	-14%
CC/C(=N\NS(=O)(=O)c1ccc(C)cc1)c1ccco1	?	-37%	-18%	10%	24%	/
N#Cc1c(-c2cccs2)nc(SCc2ccc(Cl)cc2)[nH]c1=O	-25%	?	?	79µM*	-28%	?
CC1CCN(CCNC(=S)Nc2ccc(Cl)cc2)CC1	45µM*	1%	-7%[57.1 µM]	3%	36%	-3%
COc1ccc(OC)c(C2NC(=O)c3sc(=S)n(-c4ccccc4)c3N2)c1 (stereo not drawn)	4µM*	?	-31%	?	14%	?
O=S(=O)(Nc1ccc2c(c1)OCO2)c1ccccc1	14µM*	-3%	-14%	-6%	6%	/
COC(=O)c1cc(CN2C(=O)c3ccccc3C2=O)c(O)c([N+](=O)[O-])c1	6%	56µM*	-6%	1%	49%	/
C=CCN1C(=O)/C(=C\C=C2\N(C)c3ccccc3C2(C)C)SC1=S	16µM*	?	?	-16%	?	-11%
CCOC(=O)c1c(NC(=O)COC(=O)/C=C/c2ccco2)sc2c1CC(C)(C)NC2(C)C	16µM*	?	?	/	?	?
O=C(NCc1cccs1)C1CCN(S(=O)(=O)c2ccccc2F)CC1	79µM*	-6%	-1%	-5%	41%	5%
CN1CCN(c2ccc(S(=O)(=O)N3CCOCC3)cc2NC(=O)Cc2ccccc2F)CC1	22%[12.7 µM]	1%	-6%	/	32%	5%
COC(=O)c1c(NC(=O)CSc2ncn[nH]2)sc(C)c1C	4µM*	1%	-12%	/	15%	0%
OC(COCc1ccccc1)CN1CCN(c2ccccc2)CC1 (stereo not drawn)	?	?	?	2%	49%	-2%
O=C(NCc1n[nH]c(=S)n1-c1ccc(Cl)c(Cl)c1)c1ccc(S(=O)(=O)N2CCOCC2)cc1	8.9µM*	-16%	-22%	-20%	27%	-10%
Cc1c(Cc2ccccc2)c(=O)oc2cc(O)ccc12	8%	2%	-2%[11.4 µM]	-2%	31%	7%
CCn1c(C(=O)N2CCC(C(=O)N3CCN(c4ccc(OC)cc4)CC3)CC2)cc2sccc21	?	?	?	/	-21%	/
O=[N+]([O-])c1ccc(S(=O)(=O)Nc2nc3ccccc3nc2Nc2ccccc2)cc1	?	?	-15%[11.4 µM]	10%	-19%	-17%
Cc1cc(C)c2c(c1)c(C)cc1nnc(SCc3ccccc3C#N)n12	-34%[59 µM]	?	-16%	/	32%	/
CCCOC(=O)NCCCN(C)C	/	/	/	17%	/	/
CCN(CC)c1ccc2nc3ccc(N)cc3[n+](-c3ccccc3)c2c1	-33%[0.501 µM]	13µM*	45µM*	/	-89%	?
